An excerpt weighted towards active compounds, which were near 19% of everything screened.
Shiga toxin inh = inhibitors of Shiga toxin in Vero cells. inhibition, % at 38.7 µM. Vero cells, Shiga toxin protein synthesis inhibition reporter. hit rate 9.2% among 290,000; in the data active means inhibition mostly above about 28%, no sharp cut-off; inactive means mostly below about 43%; further: 0% is about no effect
Pf growth 48h = P. falciparum growth inhibition at 48 hours (one generation); P. falciparum luciferase growth in erythrocytes, 48 h; Potency, µM (series often up to 28.7 µM), without a hit: at the highest dose activity change, negative = inhibition, hits mostly inhibitors; hit rate 5.9% among 310,000; further: potency means the concentration at half of the fitted maximal effect; on the % scale 0 is the no-effect control and ±100 the full control effect
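Erythrocytes infected with P. falciparum carrying an integrated firefly luciferase reporter (2% hematocrit, 0.1% parasitemia final) were exposed to compounds in RPMI 1640 with 0.5% Albumax at 37 C, 5% CO2. Growth inhibition was scored as reduced luminescence.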
Cycloheximide cs = affects cycloheximide protein synthesis inhibition readout, counter-screen. cell reporter, cycloheximide protein synthesis inhibition counterscreen. max response, %. hit rate 12% among 300,000. AID 2314; in the data active means max response mostly above about 13%, no sharp cut-off; inactive means mostly below about 14%; further: read at 38.3 µM for the half of the compounds with a filed dose; 0% is about no effect
MARV entry inh = blocks Marburg virus binding to or entry into cells; hit rate 1.8% among 300,000; Potency, µM (titrated, usually from 37.8 µM), for the others: at the top dose activity change, negative = inhibition, hits mostly inhibitors; Marburg virus pseudotyped entry inhibition, cell reporter; calls by dose curve; tested in HEK293 cells; further: potency means the concentration at half of the fitted maximal effect; on the % scale 0 is the no-effect control and ±100 the full control effect
Pf growth 96h = P. falciparum growth inhibition at 96 hour, primary screen for plastid delayed-death inhibitors. P. falciparum luciferase reporter growth, 96 h. Potency, µM (series often up to 28.7 µM), inactives show at the top dose activity change, negative = inhibition, usual class: inhibitors. hit rate 6.9% among 320,000. AID 504834; further: potency means the concentration at half of the fitted maximal effect; on the % scale 0 is the no-effect control and ±100 the full control effect
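Erythrocytes infected with luciferase-expressing P. falciparum were dispensed at 2% hematocrit and 0.05% parasitemia (final), then incubated with compounds 96 hours at 37 C in 5% CO2. Luminescence after detection reagent addition reported growth.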
Lassa entry inh = blocks Lassa virus binding to or entry into cells; Lassa virus pseudotype entry inhibition, cell reporter; Potency, µM (series often up to 37.9 µM), for the others: at the highest dose activity change, negative = inhibition, actives largely listed as inhibitors; hit rate 1.2% among 300,000; AID 540256; calls by dose curve; tested in HEK293 cells; further: potency means the concentration at half of the fitted maximal effect; on the % scale 0 is the no-effect control and ±100 the full control effect; nearly all actives have a fitted effect of over 50% in size
* marks the source's active call; other numbers are inactive results; ? = inconclusive; / = no result given; [ ] = dose if it differs, or a comment. Unless noted, the call rests on the fitted dose curve; in most records, active means well fitted inhibition curve with a large enough effect; inconclusive means small, poorly fitted or top-dose-only effect, or another doubt; inactive means no such curve, though single readings can be large or run the other way.

SMILES	Shiga toxin inh	Pf growth 48h	Cycloheximide cs	MARV entry inh	Pf growth 96h	Lassa entry inh
Cn1c(=O)c2c(ncn2Cc2ccccc2)n(C)c1=O	-9	-11%	-2	/	?	/
Nc1nc(SCc2ccc(Br)cc2)[nH]c(=O)c1-c1ccccc1	11	?	5	3%[46.1 µM]	2%	25%[46.1 µM]
COCCNC(=O)c1cc(-c2ccc(OC)c(OC)c2)on1	18	52%	20*	?	33%	-13%
Cc1ccc(NC(=O)CN(C)S(=O)(=O)c2ccc3c(c2)n(C)c(=O)c(=O)n3C)cc1C	/	/	/	-4%[46.1 µM]	/	-10%[46.1 µM]
CC1(C)Cc2nc3sc4c(SCC(=O)NCc5ccco5)ncnc4c3cc2CO1	99*	74%	51*	?	/	?
COc1ccc(NS(=O)(=O)c2cc(N/C(=N\S(=O)(=O)c3ccccc3)c3ccc(F)cc3)ccc2Cl)cc1	15	?	-3	12µM*	10µM*	?
COc1ccc(CC(=O)Nc2cccc(/C(C)=N/NC(=O)c3cccc([N+](=O)[O-])c3)c2)cc1	19	1%	3	?	26%	11µM*
Cc1ccc(NC(=O)CCn2ccc([N+](=O)[O-])n2)nc1	-4	-10%	-1	11%	27%	2%
CCOC(=O)c1ccc(NC(=O)c2ccco2)cc1	107*	28%	42*	/	?	/
CC(=O)c1ccc(OCc2cc(C(=O)NCC3CCCCO3)no2)cc1 (stereo not drawn)	46*	-25%	25*	/	58%	/
COCc1ccc(C(=O)NC2CCCc3c2cnn3-c2cc(C)cc(C)c2)s1 (stereo not drawn)	27*	?	12	/	7.4µM*	/
CC1=C(C(=O)OCc2ccccc2)C(c2ccc([N+](=O)[O-])cc2)NC(=O)N1CCCC(=O)O (stereo not drawn)	-6	1%	-2	/	-1%	/
Cc1cc(Br)ccc1NC(=O)CN(C)C(=O)CCSc1ccc(F)cc1	/	7%	/	-1%	?	?
CCCC(c1nnnn1C1CCCC1)N1CCN(C(=O)c2ccco2)CC1 (stereo not drawn)	-7	12µM*	-2	0%	?	-6%
CSCC[C@H](NC(=O)c1cccc(S(=O)(=O)N2CCN(C)CC2)c1)c1nc2ccccc2[nH]1	/	/	/	?	/	-4%[46.1 µM]
COc1cc(/C=C2/C(=O)NN(c3cccc(C)c3)C2=O)ccc1OC(=O)c1ccco1	12	12%	3	4%	4.1µM*	2%
CN1CCN(C(=O)CCC(=O)NCc2ccc(F)cc2)CC1	16	-4%	-3	/	-29%	/
O=C(COC(=O)c1cc(S(=O)(=O)N2CCOCC2)ccc1Cl)NC1CC1	/	-24%	/	/	?	/
CCCn1cnc2cc(NC(=O)c3cccs3)ccc21	51	290%	29*	0%[46.1 µM]	30%	?
O=C(/C=C/c1cccs1)Nc1ccc(S(=O)(=O)Nc2ncccn2)cc1	-8	-8%	1	15%[46.1 µM]	-9%	7%
O=C(NC(=S)Nc1ccc(Cc2ccncc2)cc1)c1ccccc1F	41	?	24*	?	11%	-51%
O=C(CSc1nnc(-c2ccc(O)cc2)o1)Nc1ccccc1Br	76*	32%	28*	3%[46.1 µM]	?	?
COc1ccccc1C(=O)NC(=S)N1CCCc2ccccc21	164*	40%	48*	26%	33%	-3%
CCn1c(CN2CCN(c3ccc(OC)cc3)CC2)nc2cc(S(=O)(=O)N(C)C)ccc21	-5	?	1	-1%[46.1 µM]	?	-2%[46.1 µM]
O=S(=O)(Cc1ccccc1)N1CCCCCC1	-3	13%	-2	-13%	0%	0%
SMILES	Shiga toxin inh	Pf growth 48h	Cycloheximide cs	MARV entry inh	Pf growth 96h	Lassa entry inh
CCN1CCN(Cc2cc(=O)oc3ccc(Cl)cc23)CC1	12	15%	1	-4%[46.1 µM]	-18%[5.75 µM]	-12%
Cc1cc(C(=O)Nc2ccc3ccccc3c2)oc1C	127*	117%	30*	?	-23%	?
COc1ccc(Nc2ncnc3scc(-c4ccc(F)cc4)c23)cc1	/	/	/	/	/	-18%[46.1 µM]
CCn1cc(C(=O)NCc2ccc3c(c2)OCO3)c(=O)c2cc(S(=O)(=O)N(C)C)ccc21	-9	12µM*	3	22%	?	-7%
COc1cccc(NC(=O)Cn2c(=O)c3c(ncn3Cc3ccccc3)n(Cc3ccccc3)c2=O)c1	16	/	18	?	0.83µM*	-10%
C/C(=N\Nc1ccc(F)cc1F)c1ccccc1O	79*	26%	28*	5%[46.1 µM]	15%	/
O=C1CCC(CCC(=O)N2CCCC(C(=O)c3cccc(C(F)(F)F)c3)C2)=NN1 (stereo not drawn)	15	47%	11*	-9%[46.1 µM]	13%	7%[46.1 µM]
COc1ccc(NC(=O)/C(=C/c2cccnc2)NC(=O)c2cccs2)cc1	-5	-6%	0	4%	4.1µM*	11%
O=C(O)COc1ccccc1/C=N/NC(=O)CNC(=O)c1ccco1	-4	26%	-1	/	-20%	/
CC(=O)/C(C#N)=C1\NC(=O)C(Cc2ccccc2C)S1 (stereo not drawn)	27	?	16*	?	-18%	?
CN(C)/C=N/C(=S)Nc1ccccc1F	90	42%	28*	23%	19%	4%
O=C(N/N=C/c1c(Cl)cccc1Cl)c1cccc(F)c1	14	33%	17	3%	9%	7%
O=C(Nc1nc(-c2nc3ccccc3s2)cs1)C1CC1	85*	53%	63*	/	137%	/
O=C(/C=C/Sc1ccccc1)c1ccccc1	182*	/	140*	?	?	0%
COc1cc(OC)cc(C(=O)N[C@H](C(=O)Nc2ccc3c(c2)OCO3)C(C)C)c1	-18	-15%	12	0%[46.1 µM]	-16%	/
CCN(CC)S(=O)(=O)c1ccccc1/C=N\O	46	70%	29*	23%	-7%	23%
CCCNC(=S)Nc1cc2oc3ccccc3c2cc1OC	15	?	20	/	3.3µM*	/
Cc1cccc2c1CC(C)(C)NC2=C(C#N)C#N	-6	13%	-2	?	?	-25%
CN1CCN(Cc2cc(=O)oc3ccc(Cl)cc23)CC1	-12	-3%	-1	20%	13µM*	-6%
COc1ccc(N2C3=C(CC4=C2CCCC4=O)C(=O)CCC3)cc1	-4	?	-4	-4%	12µM*	-16%
COc1ccc(CNC(=O)CC23CC4CC(CC(C4)C2)C3)cc1	15	-1%	-2	-4%[46.1 µM]	-15%	-13%[46.1 µM]
NC1CCN(c2nc3c(cc2F)c(=O)c(C(=O)O)cn3-c2ccc(F)cc2F)C1 (stereo not drawn)	/	3.8µM*	/	/	1.1µM*	/
CC(=O)c1ccc(OCc2cccc(C(F)(F)F)c2)cc1O	43*	5%	29*	-28%[46.1 µM]	?	16%
CCOc1ccccc1C(=O)OCC(=O)Nc1cc(S(=O)(=O)N2CCOCC2)ccc1C	/	20%	/	/	21%	/
CCOc1ccc(/C(CCC(=O)O)=N/NC(=O)c2cccc(S(=O)(=O)Nc3ccccc3OC)c2)cc1	/	/	/	-4%[46.1 µM]	/	-6%[46.1 µM]

High-throughput results: PubChem BioAssay, National Center for Advancing Translational Sciences (NCATS)
